PubChem BioAssay (Tox21)
Where “and” joins values, the source holds several entries; their conditions need not be identical. Identical values can stand only once. Results filed as inconclusive are left out. A structure can be active in one record and inactive in another. Calls of active or inactive are those of the source. Unless noted, calls come from the whole dose curve; as a rule, active = well fitted curve in the direction sought with a large enough effect in the repeat runs; inconclusive = weak or mixed curves; inactive = no such curve, though single readings can be large; an effect the other way counts as inactive or inconclusive.

How the values were obtained:
[1] = qHTS assay to identify small molecule antagonists of the glucocorticoid receptor (GR) signaling pathway - cell viability counter screen (AID 720693); note: nearly all actives have a fitted effect of over 55% in size; note: potency is the fitted concentration of half-maximal effect
[2] = qHTS assay for identifying genotoxic compounds that show differential cytotoxicity against isogenic chicken DT40 cell lines with known DNA damage response pathways - Rev3 mutant cell line (AID 743014); note: nearly all actives have a fitted effect of over 55% in size; note: potency is the fitted concentration of half-maximal effect
[3] = qHTS assay for identifying genotoxic compounds that show differential cytotoxicity against isogenic chicken DT40 cell lines with known DNA damage response pathways - Rad54/Ku70 mutant cell line (AID 743015); note: nearly all actives have a fitted effect of over 60% in size; note: potency is the fitted concentration of half-maximal effect
[4] = qHTS assay to identify small molecule antagonists of the androgen receptor (AR) signaling pathway - cell viability counter screen (AID 743033; note: nearly all actives have a fitted effect of over 45% in size; note: potency is the fitted concentration of half-maximal effect)
[5] = target: Androgen receptor (Homo sapiens) (UniProt P10275); assay: qHTS assay to identify small molecule antagonists of the androgen receptor (AR) signaling pathway (AID 743035; active = well fitted inhibition curve with a large enough effect in the signal ratio in the repeat runs, not every such curve was filed as active; the % refers to the signal ratio)
Chain of Androgen receptor (Homo sapiens) (P10275 whole entry, looked up): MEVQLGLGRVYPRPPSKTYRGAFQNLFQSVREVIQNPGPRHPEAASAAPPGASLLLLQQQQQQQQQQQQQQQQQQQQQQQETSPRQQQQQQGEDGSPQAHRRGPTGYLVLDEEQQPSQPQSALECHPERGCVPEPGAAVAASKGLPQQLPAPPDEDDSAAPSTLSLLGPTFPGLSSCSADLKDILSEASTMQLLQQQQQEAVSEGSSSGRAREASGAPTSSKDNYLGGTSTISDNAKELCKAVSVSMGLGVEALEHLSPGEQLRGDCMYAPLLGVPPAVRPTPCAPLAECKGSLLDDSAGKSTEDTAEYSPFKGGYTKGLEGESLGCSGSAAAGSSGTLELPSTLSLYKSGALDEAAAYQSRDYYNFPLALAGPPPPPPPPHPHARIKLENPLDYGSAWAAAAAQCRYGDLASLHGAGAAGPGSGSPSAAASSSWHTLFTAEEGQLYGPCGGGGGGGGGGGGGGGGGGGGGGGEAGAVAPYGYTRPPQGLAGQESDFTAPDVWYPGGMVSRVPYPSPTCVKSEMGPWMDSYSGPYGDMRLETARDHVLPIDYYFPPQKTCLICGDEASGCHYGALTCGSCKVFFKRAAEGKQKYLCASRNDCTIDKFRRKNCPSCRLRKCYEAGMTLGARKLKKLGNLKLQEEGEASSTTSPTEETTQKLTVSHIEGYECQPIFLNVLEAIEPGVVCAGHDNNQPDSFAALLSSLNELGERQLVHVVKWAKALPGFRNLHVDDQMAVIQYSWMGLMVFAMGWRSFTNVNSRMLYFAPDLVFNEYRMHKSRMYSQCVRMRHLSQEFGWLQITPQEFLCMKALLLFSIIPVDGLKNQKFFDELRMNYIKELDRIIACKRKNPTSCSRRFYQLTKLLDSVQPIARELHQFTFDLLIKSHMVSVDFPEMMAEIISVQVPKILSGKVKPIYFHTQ
Outline: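 Using qHTS, AR-UAS-bla GripTite HEK293 cells received compound, then R1881, and were cultured 16 h at 37C/5% CO2 before a 2 h room-temperature LiveBLAzer B/G FRET substrate step and fluorescence measurement.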

[6] = target: Androgen receptor (Homo sapiens) (UniProt P10275); assay: qHTS assay to identify small molecule agonists of the androgen receptor (AR) signaling pathway (AID 743036; active = well fitted activation curve with a large enough effect in the signal ratio in the repeat runs, with a control signal flat, not every such curve was filed as active; the % refers to the signal ratio)
Outline: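 Quantitative HTS of the Tox21 10K library in HEK293 cells bearing a stably integrated UAS-controlled beta-lactamase reporter. Compound exposure lasted 16 h at 37C. Reporter activity was detected by FRET substrate fluorescence after 2 h at room temperature.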

[7] = target: Androgen receptor (Homo sapiens) (UniProt P10275); assay: qHTS assay to identify small molecule agonists of the androgen receptor (AR) signaling pathway using the MDA cell line (AID 743040; note: nearly all actives have a fitted effect of over 20% in size)
Outline: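 Human breast carcinoma MDA-kb2 reporter cells (MMTV-luc, AR/GR elements) were treated for 16 h at 37C in 0% CO2 following a 5 h settling period. Signal was quantified by ONE-Glo luminescence.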

[8] = qHTS assay to identify small molecule antagonists of the androgen receptor (AR) signaling pathway using the MDA cell line - cell viability counter screen (AID 743041; note: nearly all actives have a fitted effect of over 45% in size)
Outline: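 Same-well cytotoxicity was assessed by CellTiter-Fluor in MDA-kb2 AR-luc cells after 16 h of compound treatment under R1881 agonism.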

[9] = target: Androgen receptor (Homo sapiens) (UniProt P10275); assay: qHTS assay to identify small molecule antagonists of the androgen receptor (AR) signaling pathway using the MDA cell line (AID 743042; note: nearly all actives have a fitted effect of over 55% in size)
Outline: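 MDA-kb2 breast carcinoma cells carrying MMTV-luciferase (AR/GR responsive) were co-treated with compounds and the agonist R1881 for 16 h at 37C. Inhibition read as ONE-Glo luminescence; CellTiter-Fluor fluorescence measured in parallel for cytotoxicity.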

[10] = qHTS assay for identifying genotoxic compounds that show differential cytotoxicity against isogenic chicken DT40 cell lines with known DNA damage response pathways - wild type cell line (AID 743012); note: nearly all actives have a fitted effect of over 60% in size; note: potency is the fitted concentration of half-maximal effect
Outline: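 Using parental DT40 (300 cells/well), compounds delivered in DMSO incubate 40 h at 37 C/5% CO2. CellTiter-Glo reagent then stands 30 min at room temperature, and luminescence gives cell viability.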

Measured: Potency

Oc1c(I)cc(Cl)c2cccnc12
active: [2] 11.9 µM and 15.3 µM | [3] 16.8 µM and 19.3 µM
inactive and 17.3 µM (active): [4]
not listed: [10]
inactive: all other assays above

CCCCCCCC/C=C\CCCCCCCCN
inactive: [1] | [10] | [3] | [4] | [8]

CN(C)Cc1ccccc1O
not listed: [10]
inactive: all other assays above

CC(=O)CC(=O)Nc1ccc(S(=O)(=O)O)cc1
inactive: [1] | [10] | [3] | [4] | [8]

CC1(C)[C@@H](O)CC[C@]2(C)[C@H]3C(=O)C=C4[C@@H]5C[C@@](C)(C(=O)O)CC[C@]5(C)CC[C@@]4(C)[C@]3(C)CC[C@@H]12
5.96 µM (active) and inactive: [2]
2.37 µM (active) and inactive: [3]
not listed: [10]
inactive: all other assays above

Cc1cc(C(C)(C)C)cc(C)c1CC1=NCCN1
inactive: [1] | [10] | [3] | [8]

OC/C=C/CO
inactive: [1] | [10] | [3] | [4] | [8]

CC(=O)OCC=C(C)C
not listed: [10]
inactive: all other assays above

C=Cc1cccc(C)c1
inactive: [1] | [10] | [3] | [4] | [8]

CCCCCCCCCCCCOC(=O)c1ccc(O)cc1
active: [1] 24.7 µM
not listed: [6] | [7] | [10]
inactive: all other assays above

COC(=O)c1ccccc1C
inactive: [1] | [10] | [3] | [4] | [8]

OC1CCCc2ccccc21 (centres undefined)
inactive: [1] | [10] | [4] | [8]

CN1CCCCC1CCN1c2ccccc2Sc2ccc(S(C)=O)cc21 (centres undefined)
active: [10] 29.8 µM | [3] 29.8 µM
inactive: [1] | [4] | [8]

CN1CCC[C@@H]1CCO[C@](C)(c1ccccc1)c1ccc(Cl)cc1
inactive: [1] | [4] | [8]
active: [10] 9.44 µM | [3] 21.1 µM

CCn1c2ccccc2c2cc([N+](=O)[O-])ccc21
active: [10] 48.6 µM | [3] 54.5 µM
inactive: [1] | [4] | [8]

ClCCl
not listed: [10]
inactive: all other assays above

C#C[C@]1(O)CC[C@H]2[C@@H]3[C@H](C)CC4=C(CCC(=O)C4)[C@H]3CC[C@@]21C
inactive: [1] | [4] | [8]
active: [10] 10.6 µM | [3] 21.1 µM

O=C1CCCCCCCCCCCCCCCO1
inactive: [1] | [10] | [3] | [4] | [8]

CCCC(=O)OCCc1ccccc1
inactive: [1] | [2] | [4] | [8]

CC(=O)[C@H]1CC[C@H]2[C@@H]3CCC4=CC(=O)CC[C@]4(C)[C@H]3CC[C@]12C
inactive: [8]
active: [1] 3.87 µM | [2] 9.44 µM and 6.82 µM and 6.86 µM | [3] 9.44 µM and 12.1 µM and 12.2 µM
inactive and 43.6 µM (active): [4]

Cc1ccc(O)c(N)c1
inactive: [1] | [4]
active: [3] 61.2 µM

Clc1nnc(Cl)c2ccccc12
inactive: [1] | [3] | [4] | [8]

[Cl][Pt-2]([Cl])([Cl])[Cl]
inactive: [1] | [3] | [4] | [8]

Cl[Si](Cl)(c1ccccc1)c1ccccc1
inactive: [1] | [2] | [3] | [4] | [8]

O=C(O)c1ccc2cc(C(=O)O)ccc2c1
inactive: [1] | [3] | [4] | [8]

CCCCCCC1CCCC(=O)O1 (centres undefined)
inactive: [1] | [3] | [4]

CCCCCCCCCCCC(=O)OCC(C)OC(=O)CCCCC(=O)O (centres undefined)
inactive: [1] | [2] | [4] | [8]

CC[N+](CC)(CC)CCOC(=O)C(C1CCCC1)C1CCCC1
inactive: [1] | [4] | [8]
active: [2] 11.9 µM | [3] 8.41 µM

CC1(C)CCC[C@]2(C)[C@H]3CC(=O)O[C@]3(C)CC[C@@H]12
inactive: [1] | [8]
active: [2] 61.1 µM

CCCNCCC
inactive: [1] | [2] | [3] | [4] | [8]
